{
  "source": "ChEMBL document CHEMBL4513136",
  "about": "“CO-ADD screening of CSIC (Spain) compounds”",
  "key": {"Staphylococcus aureus": {"tested_on": "Staphylococcus aureus", "conditions": "Concentration 32 ug.mL-1; ASSAY_TEST Inhibition of Bacterial Growth; detection method Absorption (OD600); MEDIA CAMHB; plate type 384well; NBS; CORNING #3640; time 18 hr"}, "Escherichia coli": {"tested_on": "Escherichia coli", "conditions": "Concentration 32 ug.mL-1; ASSAY_TEST Inhibition of Bacterial Growth; detection method Absorption (OD600); MEDIA CAMHB; plate type 384well; NBS; CORNING #3640; time 18 hr"}},
  "note": "Entries with a potency or affinity are not part of this list.",
  "data": [
    {"smiles": "COc1ccc(OC)c(NC(=O)Nc2ccc(OC)cc2OC)c1", "values": [
      {"measurement": "Inhibition", "setting": "Staphylococcus aureus", "value": 5.98, "unit": "%"},
      {"measurement": "Inhibition", "setting": "Escherichia coli", "value": -17.47, "unit": "%"}
    ]},
    {"smiles": "Oc1ccc(-n2cc(-c3cc(O)ccc3O)nn2)cc1", "values": [
      {"measurement": "Inhibition", "setting": "Staphylococcus aureus", "value": 19.08, "unit": "%"},
      {"measurement": "Inhibition", "setting": "Escherichia coli", "value": -16.85, "unit": "%"}
    ]},
    {"smiles": "O=C(Nc1ccc(O)cc1O)Nc1cc(O)ccc1O", "values": [
      {"measurement": "Inhibition", "setting": "Staphylococcus aureus", "value": 10.74, "unit": "%"},
      {"measurement": "Inhibition", "setting": "Escherichia coli", "value": -13.5, "unit": "%"}
    ]},
    {"smiles": "O=C(Cc1cc(O)ccc1O)Nc1cc(O)ccc1O", "values": [
      {"measurement": "Inhibition", "setting": "Staphylococcus aureus", "value": 22.67, "unit": "%"},
      {"measurement": "Inhibition", "setting": "Escherichia coli", "value": -14.95, "unit": "%"}
    ]},
    {"smiles": "COc1ccc(OC)c(C(=O)/C=C/c2ccc(O)cc2)c1", "values": [
      {"measurement": "Inhibition", "setting": "Staphylococcus aureus", "value": 10.84, "unit": "%"},
      {"measurement": "Inhibition", "setting": "Escherichia coli", "value": -21.08, "unit": "%"}
    ]},
    {"smiles": "COc1ccc(OC)c(C(=O)CCc2ccccc2O)c1", "values": [
      {"measurement": "Inhibition", "setting": "Staphylococcus aureus", "value": 15.3, "unit": "%"},
      {"measurement": "Inhibition", "setting": "Escherichia coli", "value": -20.89, "unit": "%"}
    ]},
    {"smiles": "COc1ccc(OC)c(CC(=O)Nc2cc(OC)ccc2OC)c1", "values": [
      {"measurement": "Inhibition", "setting": "Staphylococcus aureus", "value": 27.17, "unit": "%"},
      {"measurement": "Inhibition", "setting": "Escherichia coli", "value": -12.93, "unit": "%"}
    ]},
    {"smiles": "COC(=O)c1c(C(Cc2ccccc2)NC(=O)OCc2ccccc2)[nH]c2ccccc12", "note": "(configuration not stated)", "values": [
      {"measurement": "Inhibition", "setting": "Staphylococcus aureus", "value": 22.9, "unit": "%"},
      {"measurement": "Inhibition", "setting": "Escherichia coli", "value": -13.62, "unit": "%"}
    ]},
    {"smiles": "O=C(/C=C/c1ccccc1O)c1cc(O)c(O)cc1O", "values": [
      {"measurement": "Inhibition", "setting": "Staphylococcus aureus", "value": 26.82, "unit": "%"},
      {"measurement": "Inhibition", "setting": "Escherichia coli", "value": -8.37, "unit": "%"}
    ]},
    {"smiles": "COc1ccccc1/C=C/C(=O)c1cc(OC)c(OC)cc1OC", "values": [
      {"measurement": "Inhibition", "setting": "Staphylococcus aureus", "value": 26.72, "unit": "%"},
      {"measurement": "Inhibition", "setting": "Escherichia coli", "value": -13.16, "unit": "%"}
    ]},
    {"smiles": "COc1ccc(OC)c(C(=O)CCc2ccc(O)cc2)c1", "values": [
      {"measurement": "Inhibition", "setting": "Staphylococcus aureus", "value": 16.63, "unit": "%"},
      {"measurement": "Inhibition", "setting": "Escherichia coli", "value": -22.53, "unit": "%"}
    ]},
    {"smiles": "O=C(CCc1ccc(O)cc1O)c1cc(O)ccc1O", "values": [
      {"measurement": "Inhibition", "setting": "Staphylococcus aureus", "value": 23.73, "unit": "%"},
      {"measurement": "Inhibition", "setting": "Escherichia coli", "value": -20.02, "unit": "%"}
    ]},
    {"smiles": "O=C(OCc1ccccc1)N1C(=O)C(c2ccccc2NC(=O)C(F)(F)F)=C(O)C1Cc1ccccc1", "note": "(configuration not stated)", "values": [
      {"measurement": "Inhibition", "setting": "Staphylococcus aureus", "value": 36.54, "unit": "%"},
      {"measurement": "Inhibition", "setting": "Escherichia coli", "value": -6.54, "unit": "%"}
    ]},
    {"smiles": "COc1ccc(NC(=O)Cc2cc(OC)ccc2OC)cc1", "values": [
      {"measurement": "Inhibition", "setting": "Staphylococcus aureus", "value": 31.14, "unit": "%"},
      {"measurement": "Inhibition", "setting": "Escherichia coli", "value": -11.77, "unit": "%"}
    ]},
    {"smiles": "Oc1ccc(O)c(-c2cn(-c3ccc(O)c(O)c3)nn2)c1", "values": [
      {"measurement": "Inhibition", "setting": "Staphylococcus aureus", "value": 34.68, "unit": "%"},
      {"measurement": "Inhibition", "setting": "Escherichia coli", "value": -12.66, "unit": "%"}
    ]},
    {"smiles": "COC(=O)C1(Cc2ccc(OCc3c(Cl)cccc3Cl)cc2)C(C)C(=O)N1Cc1ccc(OC)cc1", "note": "(configuration not stated)", "values": [
      {"measurement": "Inhibition", "setting": "Staphylococcus aureus", "value": 19.17, "unit": "%"},
      {"measurement": "Inhibition", "setting": "Escherichia coli", "value": -12.56, "unit": "%"}
    ]},
    {"smiles": "O=C(Cc1cc(O)ccc1O)Nc1ccc(O)cc1O", "values": [
      {"measurement": "Inhibition", "setting": "Staphylococcus aureus", "value": 17.97, "unit": "%"},
      {"measurement": "Inhibition", "setting": "Escherichia coli", "value": -13.2, "unit": "%"}
    ]},
    {"smiles": "COc1ccc(OC)c(CC(=O)Nc2ccc(OC)cc2OC)c1", "values": [
      {"measurement": "Inhibition", "setting": "Staphylococcus aureus", "value": 26.56, "unit": "%"},
      {"measurement": "Inhibition", "setting": "Escherichia coli", "value": -12.34, "unit": "%"}
    ]},
    {"smiles": "COc1ccc(CN2C(=O)C(C)C2(Cc2cn(C(=O)OC(C)(C)C)c3ccccc23)C(=O)OC(C)(C)C)cc1", "note": "(configuration not stated)", "values": [
      {"measurement": "Inhibition", "setting": "Staphylococcus aureus", "value": 27.02, "unit": "%"},
      {"measurement": "Inhibition", "setting": "Escherichia coli", "value": -6.98, "unit": "%"}
    ]},
    {"smiles": "CC1C(=O)N(Cc2ccc(OCCN3CCOCC3)cc2)C1(Cc1ccccc1)C(=O)O", "note": "(configuration not stated)", "values": [
      {"measurement": "Inhibition", "setting": "Staphylococcus aureus", "value": 11.78, "unit": "%"},
      {"measurement": "Inhibition", "setting": "Escherichia coli", "value": -10.5, "unit": "%"}
    ]},
    {"smiles": "COc1ccc(OC)c(-c2cn(-c3ccc(OC)c(OC)c3)nn2)c1", "values": [
      {"measurement": "Inhibition", "setting": "Staphylococcus aureus", "value": -11.96, "unit": "%"},
      {"measurement": "Inhibition", "setting": "Escherichia coli", "value": -27.73, "unit": "%"}
    ]},
    {"smiles": "O=C(Cc1cc(O)ccc1O)Nc1ccc(O)cc1", "values": [
      {"measurement": "Inhibition", "setting": "Staphylococcus aureus", "value": 29.77, "unit": "%"},
      {"measurement": "Inhibition", "setting": "Escherichia coli", "value": -10.96, "unit": "%"}
    ]},
    {"smiles": "COc1ccc(OC)c(C(=O)/C=C/c2c[nH]c3ccc(OC)cc23)c1", "values": [
      {"measurement": "Inhibition", "setting": "Staphylococcus aureus", "value": 20.69, "unit": "%"},
      {"measurement": "Inhibition", "setting": "Escherichia coli", "value": -14.33, "unit": "%"}
    ]},
    {"smiles": "COc1ccc(OC)c(C(=O)/C=C/c2ccccc2O)c1", "values": [
      {"measurement": "Inhibition", "setting": "Staphylococcus aureus", "value": 11.52, "unit": "%"},
      {"measurement": "Inhibition", "setting": "Escherichia coli", "value": -22.92, "unit": "%"}
    ]},
    {"smiles": "O=C(/C=C/c1c[nH]c2ccc(O)cc12)c1cc(O)ccc1O", "values": [
      {"measurement": "Inhibition", "setting": "Staphylococcus aureus", "value": 20.75, "unit": "%"},
      {"measurement": "Inhibition", "setting": "Escherichia coli", "value": -12.64, "unit": "%"}
    ]},
    {"smiles": "COc1ccc(C(=O)/C=C/c2ccc(OC)cc2OC)cc1", "values": [
      {"measurement": "Inhibition", "setting": "Staphylococcus aureus", "value": 6.51, "unit": "%"},
      {"measurement": "Inhibition", "setting": "Escherichia coli", "value": -22.4, "unit": "%"}
    ]}
  ]
}
